# S1P1 agonist: activates the human S1P1 receptor | Sphingosine 1-phosphate receptor 1 (Homo sapiens), P21453 | S1P1 agonist cell-based reporter assay | activation, % at 4.5 µM | hit rate 1.5% among 16,000; in the data active = activation above about 80%
# OPRK1 antag MB: antagonists of human kappa opioid receptor OPRK1, Maybridge library | AID 652031, 2013 | Kappa-type opioid receptor (Homo sapiens), P41145 | hit rate 0.4% among 16,000 | inhibition, % at 9 µM | OPRK1 cells, antagonist mode, fluorescence readout; in the data active = inhibition above about 50%
# TLR4-MyD88 inh: inhibitors of human TLR4-MyD88 binding. Cell-based TLR4-MyD88 binding inhibition assay. inhibition, % at 10 µM. hit rate 0.06% among 16,000; in the data active = inhibition above about 45%
# The depositor's hits bear a star. A selection: hits, their analogues and other compounds. The true share with any hit is near 2%.
SMILES,S1P1 agonist,OPRK1 antag MB,TLR4-MyD88 inh
Cc1nc2cc(Cl)ccc2c(=O)n1-c1ccc(Cl)cc1,13,-28,-1
O=C(N1CCOCC1)C(Cl)(Cl)Cl,-11,17,3
O=[N+]([O-])c1ccc(CS(=O)(=O)C(Cl)(Cl)Cl)o1,96*,5,-3
